In this assay the target is Dickkopf-related protein 1 (Homo sapiens) (UniProt O94907). Briefly: DKK1 binders on small-molecule microarrays, primary screen, biochemical, small-molecule microarray, 635 nm fluorescence scan (AID 1106).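 Further: score merges emission near 667 nm with signal to noise over three replicate slides.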 Conditions: DKK1 binding, higher = more signal.
Chain of Dickkopf-related protein 1 (Homo sapiens) (O94907 whole entry, looked up): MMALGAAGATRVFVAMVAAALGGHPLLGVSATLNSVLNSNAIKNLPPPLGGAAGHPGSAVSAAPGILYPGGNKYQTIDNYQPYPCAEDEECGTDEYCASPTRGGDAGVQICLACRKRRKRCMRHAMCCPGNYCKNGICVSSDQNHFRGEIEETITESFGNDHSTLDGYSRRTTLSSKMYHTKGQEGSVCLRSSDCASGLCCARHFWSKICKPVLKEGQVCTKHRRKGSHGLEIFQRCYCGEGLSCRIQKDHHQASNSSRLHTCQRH
`C=C(CCCC)C(=O)CC[C@@H](OC(=O)c1ccccc1-c1ccccc1C(=O)O)c1ccc(CO)o1` came in with a composite z-score of 1.03. In the case of `O=C1c2ccccc2[C@](Cc2ccccc2I)(C(=O)O)[C@H](c2ccc(CO)cc2)N1Cc1ccccc1C(F)(F)F` it was -0.376; in that of `O[C@@H](Cc1ccccc1)[C@@H](/C=C/c1ccccc1)NCc1ccccc1Br`, -1.42. The compound `O=C(NCc1ccccc1)[C@@H]1c2ccccc2C(=O)N(Cc2cc(F)cc(C(F)(F)F)c2)[C@H]1c1ccc(CO)cc1` yielded a composite z-score of -0.0135.

`CCCCN1CC=CC23O[C@@H]4/C=C\CCCOC(=O)C4[C@H]2C(=O)N(C(C)CO)[C@@H]3C1=O` (some centres undefined) showed a composite z-score of 0.326.

Turning to `CC(C)C(CO)N1C(=O)[C@@H]2[C@H]3C(=O)OCC=C[C@H]3OC23C=CCN(c2ccc4ccccc4c2)C(=O)[C@@H]13` (some centres undefined), the composite z-score was -0.688.

On to `C=C(/C(=C/C[C@@H](OC(=O)c1ccncc1)c1ccc(CO)o1)c1cc(C(=O)OC)ccc1OC)C(C)C`, for which the composite z-score turned out to be 0.432.

`C=CC[C@@]1(C(=O)OC)N=C(c2ccc(OCCCO)cc2)O[C@@H]1c1ccccc1CN=[N+]=[N-]`: the composite z-score is -0.231. In the case of `[N-]=[N+]=Nc1ccccc1[C@H]1OC(c2ccc(OCCCO)cc2)=N[C@@]1(CCS(=O)(=O)c1ccccc1)C(=O)N1CCOCC1` it was -0.169; in that of `C=CCN1C(=O)[C@@]2(O[C@@H](CCO)[C@H]([Si](C)(C)c3ccc(OC)cc3)[C@H]2C)c2cc(N3C(=O)COc4ccccc43)ccc21`, -0.609; in that of `CCCC[C@H]1OB(O)C[C@H]2C1=C(COc1ccccc1)C[C@H]1C(=O)N(Cc3ccccc3)C(=O)[C@H]12`, 0.193. `C#C[C@H](O[Si](C#CCCCCCC)(C(C)C)C(C)C)c1ccccc1` had a composite z-score of -0.169. In the case of `C=CCNC(=O)[C@H]1[C@@H]2C(=O)O[C@@H](c3ccccc3)[C@@H](c3ccccc3)N2[C@@H](c2ccc(O)cc2)[C@]12C(=O)Nc1ccc(C#Cc3ccc(OC)cc3)cc12` it was 0.94. As for `[N-]=[N+]=NCc1ccccc1C[C@@]1(C(=O)NCc2ccccc2)N=C(c2ccc(OCCCO)cc2)O[C@@H]1c1ccccc1CN=[N+]=[N-]`, the composite z-score is -0.242. `C[N+](C)(C)CCCC[C@@H]1NC(=O)[C@H]2C[C@@H](C(=O)O)[C@@H](c3cccc(OCCO)c3)N2C1=O` came in with a composite z-score of 1.3. In the case of `C=CCN1Cc2ccccc2C[C@@]2(COC(c3ccc(OCCCO)cc3)=N2)C1=O` it was 0.644. Next, `[N-]=[N+]=NCc1ccccc1C[C@]1(C(N)=O)N=C(c2ccc(OCCCO)cc2)O[C@H]1c1ccccc1N=[N+]=[N-]`: -0.322; `CC(C)N1C(=O)c2ccccc2[C@](C)(C(=O)NCCCN(C)C)[C@@H]1c1ccc(CO)cc1`: -1.78. Next, `COCCOC(=O)N1C(=O)[C@@]2(c3ccccc31)[C@H](C(=O)N1CCCCCCC1)[C@H]1C(=O)O[C@H](c3ccccc3)[C@H](c3ccccc3)N1[C@@H]2c1ccccc1OCCO`: 1.5. `C=C(COC)C(=O)CC[C@@H](OC(=O)c1ccccc1-c1ccccc1C(=O)O)c1ccc(CO)o1` came in with a composite z-score of 1.14. `COCCn1c(C(=O)N2CCCC2)cc2c1C[C@H]1CN(C(=O)c3ccccc3)[C@@](Cc3ccc(OC)cc3)(C(=O)OC)[C@@H]21` showed a composite z-score of -0.223. `COc1ccc([Si](C)(C)[C@H]2[C@H](CC(=O)N3CCC[C@H]3CO)O[C@@]3(C(=O)N(c4ccccc4)c4ccccc43)[C@@H]2C)cc1` displayed a composite z-score of 0.487. In the case of `C=CCC(OC(C)=O)[C@@H]1[C@@H](N(Cc2cc3ccccc3o2)C(=O)c2ccc(-c3ccccc3)cc2)c2cc(OCCCO)ccc2N1C(=O)Cc1ccc2ccccc2c1` (some centres undefined) it was -0.251. Next, `C/C=C/[C@H](CCn1cc([C@H](O)c2ccccc2)nn1)[Si](C)(C)c1ccc(OC)cc1`: -0.338; `CCCC[C@@H]1C[C@H]1[C@@H](NC(=O)c1ccccc1)c1ccccc1`: -0.256. `O=C1OCCC=C[C@H]2OC34C=CCN(c5ccc6ccccc6c5)C(=O)[C@H]3N(CCCCCCO)C(=O)[C@@H]4C12` (some centres undefined) had a composite z-score of -1.26.

The compound `COc1ccc([Si](C)(C)[C@H]2[C@H](CC(=O)N(CCO)Cc3ccccc3)O[C@@]3(C(=O)N(Cc4cccc(N5C(=O)c6cccc7cccc5c67)c4)c4ccccc43)[C@@H]2C)cc1` registered a composite z-score of 0.491. In the case of `C=CCC(OC(C)=O)[C@@H]1[C@@H](N(Cc2cc3ccccc3o2)C(=O)c2cccc3ccccc23)c2cc(OCCCO)ccc2N1C(=O)Cc1ccc(OC)cc1` (some centres undefined) it was 0.429; in that of `COC(=O)[C@@]1(Cc2ccc(OC)cc2)[C@H]2c3cc(C(=O)N4CCCC4)n(CCc4ccccn4)c3C[C@H]2CN1C(=O)c1ccccc1`, -0.949.

(Values after PubChem BioAssay.)
